Bioassay records from PubChem.
Hits are enriched below; roughly 10% of the tested compounds scored in any of these assays.
CtBP-E1A inh: qHTS Assay for Inhibitors of the CtBP/E1A Interaction; AlphaScreen GST-E1A/His-CtBP binding, 1536-well; hits give low values; activity change, % (no concentration beside the values); hit rate 0.49% among 340,000; AID 651724, 2012; in the data active = activity change below about -65%; inconclusive = mostly about -30% to -63%; also: % is scaled to controls: 0 for no effect and ±100 for the full control effect
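GST-E1A and His-tagged CtBP (125 nM each as 5X stock) were preincubated with pin-transferred compound for 2 h at 37 °C in the dark, then glutathione donor and nickel acceptor beads were added for 1 h before AlphaScreen reading.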
G9a block: qHTS Assay for Inhibitors of Histone Lysine Methyltransferase G9a; Histone-lysine N-methyltransferase EHMT2 (Homo sapiens), Q96KQ7; Potency, µM (highest dose often 102 µM), inactives show top-dose activity, negative = inhibition, actives largely listed as inhibitors; hit rate 8.8% among 350,000; G9a H3K9 monomethylation, AlphaScreen, 2 h; also: potency is read from the fitted curve at half-maximal effect; % is scaled to controls: 0 for no effect and ±100 for the full control effect; nearly all actives have a fitted effect of over 75% in size
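Signal arises when biotinylated H3K9 peptide, once monomethylated, bridges streptavidin donor and antibody-captured acceptor beads. Enzyme at 20 nM was preincubated 15 min with test compounds; peptide 500 nM and SAM 20 uM then reacted for 2 h.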
BAZ2B inh: qHTS Assay for Inhibitors of BAZ2B; hit rate 4.4% among 360,000; Bromodomain adjacent to zinc finger domain protein 2B (Homo sapiens), Q9UIF8; AlphaScreen BAZ2B-H3K14Ac peptide displacement; Potency, µM (titrated, usually from 114 µM), for inactives: at the highest dose activity change, negative = inhibition, usual class: inhibitors; AID 504333, 2011; also: potency is read from the fitted curve at half-maximal effect; % is scaled to controls: 0 for no effect and ±100 for the full control effect; nearly all actives have a fitted effect of over 60% in size
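AlphaScreen luminescence quantifies BAZ2B engagement of H3K14Ac peptide; the protein and biotinylated peptide are both at 50 nM final, buffer PBS pH 7.4 with 0.01% Tween-20, all steps at room temperature.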
Six1-Eya2 blk: qHTS Assay for Inhibitors of the Six1/Eya2 Interaction; Homeobox protein SIX1 (Homo sapiens) + Protein phosphatase EYA2 (Homo sapiens), …; AlphaScreen GST-Six1/His-Eya2 binding, biochemical; hits give low values; activity change, % (test concentration not listed); hit rate 0.56% among 360,000; in the data active = activity change below about -65%; inconclusive = mostly about -30% to -63%; also: % is scaled to controls: 0 for no effect and ±100 for the full control effect
Target sequence (O00167 whole entry, looked up): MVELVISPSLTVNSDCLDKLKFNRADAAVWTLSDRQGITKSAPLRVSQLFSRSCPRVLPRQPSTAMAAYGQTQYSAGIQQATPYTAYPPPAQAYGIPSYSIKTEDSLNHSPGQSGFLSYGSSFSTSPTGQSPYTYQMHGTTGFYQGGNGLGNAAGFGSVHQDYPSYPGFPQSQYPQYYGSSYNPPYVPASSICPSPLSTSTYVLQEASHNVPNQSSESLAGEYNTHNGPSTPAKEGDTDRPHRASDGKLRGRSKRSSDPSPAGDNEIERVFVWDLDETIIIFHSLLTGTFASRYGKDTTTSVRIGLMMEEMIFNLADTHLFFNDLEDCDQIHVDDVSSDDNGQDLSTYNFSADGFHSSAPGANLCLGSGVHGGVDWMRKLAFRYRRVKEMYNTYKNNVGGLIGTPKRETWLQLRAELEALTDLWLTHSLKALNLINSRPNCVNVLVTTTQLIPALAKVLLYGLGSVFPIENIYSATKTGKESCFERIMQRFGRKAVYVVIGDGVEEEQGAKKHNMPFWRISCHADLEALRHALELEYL
Target sequence (Q15475 whole entry, looked up): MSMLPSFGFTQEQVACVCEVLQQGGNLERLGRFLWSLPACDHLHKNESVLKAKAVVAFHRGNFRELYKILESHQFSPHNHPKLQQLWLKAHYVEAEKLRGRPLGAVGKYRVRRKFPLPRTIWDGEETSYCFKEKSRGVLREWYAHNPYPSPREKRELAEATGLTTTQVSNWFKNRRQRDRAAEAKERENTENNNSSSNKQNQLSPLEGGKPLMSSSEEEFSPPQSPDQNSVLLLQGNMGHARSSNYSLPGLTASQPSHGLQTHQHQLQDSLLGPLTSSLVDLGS
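AlphaScreen luminescence read after one hour at 37 °C in darkness. Pin-transferred compounds met GST-Six1 and His-Eya2 protein (5X stock 250 nM/500 nM) plus glutathione donor and Ni-chelate acceptor beads (5X, 50 ug/mL).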
HP1b binding inh: HTS for Inhibitors of HP1-beta Chromodomain Interactions with Methylated Histone Tails. Chromobox protein homolog 1 (Homo sapiens), P83916. AlphaScreen HP1-beta / biotin-H3K9me3 peptide binding. Potency, µM (series often up to 114 µM), for the others: at the top dose activity change, negative = inhibition, actives largely listed as inhibitors. hit rate 0.56% among 390,000; also: potency is read from the fitted curve at half-maximal effect; nearly all actives have a fitted effect of over 70% in size
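AlphaScreen: HP1-beta (50 nM) preformed 30 min with biotin-H3(1-18)K9me3 peptide (50 nM) in PBS pH 7.4, 0.01% Tween-20. Compound added for 30 min at RT, then streptavidin donor/nickel chelate acceptor beads (10 ug/mL) for 30 min.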
JMJD2A Tudor: qHTS Assay for Inhibitors of JMJD2A-Tudor Domain; Potency, µM (highest dose often 114 µM), without a hit: top-dose activity change, negative = inhibition, actives largely listed as inhibitors; hit rate 4.4% among 390,000; AlphaScreen JMJD2A-Tudor / H3K4me3 peptide binding; Lysine-specific demethylase 4A (Homo sapiens), O75164; AID 504339, 2011; also: potency is read from the fitted curve at half-maximal effect; % is scaled to controls: 0 for no effect and ±100 for the full control effect; nearly all actives have a fitted effect of over 50% in size
* marks the source's active call; other numbers are inactive results; [ ] = dose if it differs, or a comment. Unless noted, calls follow the shape of the dose curve; as a rule, active = well fitted inhibition curve with a large enough effect; inconclusive = small, poorly fitted or top-dose-only effect; inactive = no such curve, though single readings can be large or run the other way.

`Cc1cc(C(=O)NC(Cc2ccccc2)C(=O)O)c(C)o1` (stereo not drawn) gave CtBP-E1A inh 1, G9a block 71µM*, BAZ2B inh -33%, Six1-Eya2 blk 13, HP1b binding inh -11% and JMJD2A Tudor -16%.
CCOc1ccccc1CNC(=O)CCc1c(C)nn(-c2ccc(N3CCCC3)nn2)c1C was read as G9a block 7%[59 µM], BAZ2B inh inconclusive, HP1b binding inh 28% and JMJD2A Tudor -17%.
`CCCOc1ccc(C(=O)NNC(=S)NC(C)=O)cc1` gave CtBP-E1A inh -7, G9a block inconclusive, BAZ2B inh 25%[57.1 µM], Six1-Eya2 blk -5, HP1b binding inh 19% and JMJD2A Tudor 28µM*.
`O=C(Nc1cccc(C(F)(F)F)c1)c1cccc(NS(=O)(=O)c2ccc(O)c(C(=O)O)c2)c1` gave CtBP-E1A inh 3, G9a block inconclusive, BAZ2B inh -18%, Six1-Eya2 blk -11, HP1b binding inh -1% and JMJD2A Tudor 56µM*.
For O=C1NCCN1Cc1ccccc1 the results were CtBP-E1A inh 0, G9a block 8%, BAZ2B inh 7%, Six1-Eya2 blk 3, HP1b binding inh 9% and JMJD2A Tudor 9%.
For CCOc1cccc(NC(=O)C2CC(=O)N(C)C(=Nc3cccc(OC)c3)S2)c1 (stereo not drawn) the results were G9a block inconclusive, BAZ2B inh -8%, HP1b binding inh 35% and JMJD2A Tudor -18%.
`Cc1cccc(-c2c3c(=O)n(C)c(=O)n(C)c3c3c(C)nc4ccccc4n23)c1` gave G9a block -49%[59 µM], BAZ2B inh -1%, HP1b binding inh 36% and JMJD2A Tudor 8%.
`Cn1c(=O)c2cc(S(=O)(=O)NC(C(=O)Nc3cccc(F)c3)c3ccccc3)ccc2n(C)c1=O` (stereo not drawn) gave CtBP-E1A inh 5, G9a block 18µM*, BAZ2B inh -14%, Six1-Eya2 blk -7, HP1b binding inh 44% and JMJD2A Tudor -13%.
For COC(=O)CN1C(C(=O)c2ccccc2)=C(OC(=O)c2ccc(C)cc2)c2ccccc2S1(=O)=O the results were G9a block -21%[59 µM], BAZ2B inh -27%, HP1b binding inh -5% and JMJD2A Tudor -23%.
For COC(=O)c1cccc(-n2c(=O)n(Cc3ccccc3)c(=O)c3[nH]cnc32)c1C the results were CtBP-E1A inh -8, G9a block 18µM*, BAZ2B inh -5%, Six1-Eya2 blk 0, HP1b binding inh 5% and JMJD2A Tudor -14%.
For CCCOc1ccc(-c2nc3ccc(Br)cc3c(=O)o2)cc1 the results were G9a block 20%[59 µM], BAZ2B inh 4%, HP1b binding inh 28% and JMJD2A Tudor -11%.
CCN(CC)CCN1C(=O)C(=O)/C(=C(/O)c2ccncc2)C1c1ccccc1F (stereo not drawn) was read as CtBP-E1A inh 3, G9a block 79µM*, BAZ2B inh 2%, Six1-Eya2 blk 3, HP1b binding inh 14% and JMJD2A Tudor -19%.
For Cc1ccc2nc(NC(=O)COC(=O)CSc3nc(C)cc(C)n3)sc2c1 the results were CtBP-E1A inh -6, G9a block 45µM*, BAZ2B inh -37%, Six1-Eya2 blk -23, HP1b binding inh 34% and JMJD2A Tudor -13%.
For CCCn1cnc2cc(NCc3cccs3)ccc21 the results were CtBP-E1A inh -3, G9a block 18µM*, BAZ2B inh inconclusive, Six1-Eya2 blk 1, HP1b binding inh -1% and JMJD2A Tudor inconclusive.
Screening Cc1ccc(/C=N/Nc2ccc3c(C(F)(F)F)cc(C(F)(F)F)nc3n2)cc1 returned CtBP-E1A inh -21, G9a block inconclusive, BAZ2B inh 2%, Six1-Eya2 blk 1, HP1b binding inh 26% and JMJD2A Tudor 1%.
Screening COc1cc(CN2CCNC(=O)C2CC(=O)NCCCC2CCCC2)cc(OC)c1 (stereo not drawn) returned CtBP-E1A inh -9, G9a block 71µM*, BAZ2B inh -22%, Six1-Eya2 blk 8, HP1b binding inh 21% and JMJD2A Tudor -26%.
COc1cc(N2CCOCC2)ccc1C=C(C#N)C#N was read as CtBP-E1A inh 21, G9a block -3%, BAZ2B inh -19%, Six1-Eya2 blk -2, HP1b binding inh 28% and JMJD2A Tudor -11%.
Screening O=c1[nH]c2ccccc2c2nc3ccccn3c12 returned CtBP-E1A inh inconclusive, G9a block -28%, BAZ2B inh -32%, Six1-Eya2 blk inconclusive, HP1b binding inh 9% and JMJD2A Tudor -3%.
O=S(=O)(Nc1ccc(O)c2ccccc12)c1ccc(Br)cc1 was read as G9a block 40µM* and BAZ2B inh 45µM*.
For COc1ccc(N2CC(NC(=O)COc3ccc(F)cc3)CC2=O)cc1OC (stereo not drawn) the results were G9a block 2%[59 µM], BAZ2B inh -16%, HP1b binding inh 10% and JMJD2A Tudor -12%.
Screening CC(C)(C)C1CCC(=NNC(=S)Nc2cccnc2)CC1 (stereo not drawn) returned CtBP-E1A inh -1, G9a block 10µM*, BAZ2B inh inconclusive, Six1-Eya2 blk -6, HP1b binding inh 18% and JMJD2A Tudor inconclusive.
Screening CC(C)CN(CCCNC(=O)c1cn(C)c2ccc(S(=O)(=O)N(C)C3CCCCC3)cc2c1=O)CC(C)C returned G9a block 2%[59 µM], HP1b binding inh 13% and JMJD2A Tudor -14%.
Screening COc1cccc(CNC(=O)c2ccc3nc(CCc4ccccc4)oc3c2)c1OC returned G9a block inconclusive, BAZ2B inh -2%, HP1b binding inh 23%[57 µM] and JMJD2A Tudor -9%.
`CN1CCN(c2ccc([N+](=O)[O-])cc2/C=N/NC(=O)c2ccc(F)cc2)CC1` gave CtBP-E1A inh -3, G9a block inconclusive, BAZ2B inh 5%, Six1-Eya2 blk -5, HP1b binding inh 4% and JMJD2A Tudor -23%.
C/C(=N\NC(=O)c1ccccn1)C12CC3CC(CC(C3)C1)C2 was read as CtBP-E1A inh 11, G9a block inconclusive, BAZ2B inh 50µM*, Six1-Eya2 blk -13, HP1b binding inh 36% and JMJD2A Tudor inconclusive.
